This note sets out measurements from PubChem BioAssay.

Molecules are shown by their SMILES. For part of these data: Entries with a potency or affinity are not part of this list. The source made the active and inactive calls.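 The calls were made as follows, unless noted: active = calcium signal ratio cut to more than 3 SD under the fully stimulated control mean yet still positive, in both repeats and the primary screen; inactive = the rest.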

Experiment [1] concerns TRPC4 beta (transient receptor potential cation channel C4), mouse. The experiment in a line: activators of mouse TRPC4 channel, confirmation, cell-based, Fluo4 calcium, HEK293 TRPC4beta/mu-opioid, duplicates, 10 µM (AID 2426;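 active = fluorescence ratio normalized to control raised more than 50% in primary screen plus both repeat runs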). As to conditions: Fluo4 calcium fluorescence, at 10 µM; hits give high values.
Experiment [2] relates to transient receptor potential cation channel C4 beta (TRPC4), mouse. The experiment in a line: activators of mouse TRPC4 channel, confirmation, cell-based, second round, Fluo4, HEK293 TRPC4beta/mu-opioid, 1 µM (AID 2461;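 active = primary screen active and over 50% activation in each of two duplicate runs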). As to conditions: Fluo4 calcium fluorescence, at 1 µM; hits give high values.
Experiment [3] deals with TRPC4 (transient receptor potential cation channel C4 beta), mouse. The experiment in a line: positive allosteric modulators of mouse TRPC4, confirmation, cell-based, second round, Fluo-4, HEK293 TRPC4beta/mu-opioid, 1 µM (AID 2554;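 active = primary screen hit whose fluorescence ratio, in both repeats, exceeds the weak agonist control mean by 3 SD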). As to conditions: DAMGO EC20, Fluo-4 calcium flux, at 1 µM; hits give high values. (Calcium assays in cells follow changes in intracellular calcium, usually with a dye or a luminescent sensor.)

The subject of experiment [4] is TRPC4 beta (transient receptor potential cation channel C4), mouse. The experiment in a line: positive allosteric modulators of mouse TRPC4, confirmation, cell-based, Fluo-4, HEK293 TRPC4beta/mu-opioid (AID 2555;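 active = primary screen hit whose calcium fluorescence ratio, in both repeats, exceeds the weak agonist control mean by 3 SD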). As to conditions: DAMGO EC20, Fluo-4 calcium flux, at 10 µM; hits give high values.
Experiment [5] deals with Short transient receptor potential channel 4 (Mus musculus) (UniProt Q9QUQ5). The experiment in a line: inhibitors of mouse TRPC4 channel, confirmation, cell-based, Fluo4, HEK293 TRPC4beta/mu-opioid (AID 2636;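 active = calcium signal cut by more than 3 SD below the full-agonist control yet still positive, in both repeats and the earlier primary screen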). The following applies: DAMGO, Fluo4 calcium flux, at 10 µM; hits give high values.
The target is the same in experiment [6]. The experiment in a line: inhibitors of mouse TRPC4 channel, confirmation, cell-based, second round, Fluo4, HEK293 TRPC4beta/mu-opioid, 1 µM (AID 2637). As to conditions: Fluo4 calcium flux, DAMGO, at 1 µM; hits give high values.
The target is the same in experiment [7]. The experiment in a line: mouse TRPC4 channel activators, dose response, cell-based, HEK293 TRPC4/mu-opioid, Fluo-4 calcium (AID 434937;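 active = primary screen activator hit with a dose response curve and TRPC4 channel activation at any tested dose; inactive = no activation, no dose response, or not a primary hit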).
Experiment [8] has the same target. The experiment in a line: TRPC4 positive allosteric modulators, dose response, cell-based, HEK293 TRPC4/mu-opioid, Fluo-4 calcium, EC20 DAMGO (AID 434941;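 active = earlier screen potentiator hit that boosts the TRPC4 ion channel at some dose, with a dose response; inactive = no potentiation, no dose response, or not a prior hit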;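 also: calcium entry triggered by an EC20 dose of DAMGO at the co-expressed mu-opioid receptor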).
The target is the same in experiment [9]. The experiment in a line: mouse TRPC4 channel inhibitors, dose response, cell-based, HEK293 TRPC4/mu-opioid, Fluo-4 calcium (AID 434942;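 active = primary screen inhibitor hit that blocks the TRPC4 channel at some tested dose, yielding a dose curve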).
The target in experiment [10] is Short transient receptor potential channel 6 (Mus musculus) (UniProt Q61143). The experiment in a line: inhibition of mouse TRPC6 channel, confirmation, selectivity assay for TRPC4 inhibitor project, cell-based, HEK293, membrane potential dye, duplicate (AID 434948;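 active = active in primary screen and both duplicates, each dropping signal beyond three positive-control SD with fluorescence still positive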). As to conditions: HEK293 TRPC6, membrane potential dye fluorescence, at 10 µM, stimulated with maximal-effect acetylcholine; hits give high values.

For experiment [11] the target is unchanged. The experiment in a line: activation of mouse TRPC6 channel, confirmation, selectivity assay for TRPC4 activator project, cell-based, HEK293, membrane potential dye, duplicate (AID 434950;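 active = membrane potential signal rise above negative control mean plus 3 SD in both duplicates, also active in the earlier TRPC4 screen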). The following applies: HEK293 TRPC6, membrane potential fluorescence, at 10 µM; hits give high values.
For experiment [12] the target is unchanged. The experiment in a line: TRPC6 potentiation by TRPC4 potentiator hits, confirmation, selectivity assay for TRPC4 potentiator project, HEK293 cells, membrane potential dye, duplicate (AID 434952;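 active = compound raising the membrane signal above positive-control mean plus 3 SD in both repeats, and a primary screen hit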). As to conditions: HEK293 TRPC6, membrane potential dye fluorescence, at 10 µM, maximal acetylcholine added after compound; hits give high values.
Experiment [13] concerns the target Short transient receptor potential channel 4 (Mus musculus) (UniProt Q9QUQ5). Nature of the experiment: calcium flux activators in TRPC4/5HT1a cells, counter-screen for TRPC4 activator project, cell-based, second counter screen, HEK293 TRPC4/5HT1a, Fluo-4 (AID 434977;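 active = calcium signal rise above buffer-control mean plus 5 SD in both duplicates, and also a hit in the primary screen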). As to conditions: Fluo-4 calcium flux, at 10 µM; hits give high values.
Experiment [14] is described as follows: calcium flux inhibitors in TRPC4/5HT1a cells, confirmation, counter-screen for TRPC4 inhibitor project, cell-based, second counter screen, HEK293 TRPC4/5HT1a, Fluo-4 (AID 434978;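 active = primary screen active whose calcium signal fell more than 3 SD beyond the full-serotonin control mean in both duplicate plates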;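 also: serotonin given first at submaximal then at maximal dose after compound preincubation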). As to conditions: Fluo-4 calcium flux, at 10 µM, serotonin added to trigger calcium flux; hits give high values.
The subject of experiment [15] is TRPC4 (mouse), co-expressed with 5HT1a in HEK293. The experiment in a line: calcium flux potentiators in TRPC4/5HT1a cells, confirmation, counter-screen for TRPC4 potentiator project, cell-based, second counter screen, HEK293 TRPC4/5HT1a, Fluo-4 (AID 434979;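 active = signal rise over 3 SD above mean of control wells given weak agonist, in both repeats and first screen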). The following applies: Fluo-4 calcium flux, at 10 µM, serotonin added at its EC20 dose; hits give high values.

Experiment [16] is described as follows: calcium flux activation in mu-opioid HEK293 cells, confirmation, counter-screen for TRPC4 activator project, cell-based, HEK293 mu-opioid receptor line (AID 449723;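 active = hit in primary screen, with calcium signal over 5 SD above buffer well mean in both duplicates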;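 also: counter screen cells carry the mu-opioid receptor alone and lack TRPC4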). The following applies: Fluo-4 calcium fluorescence, at 10 µM; hits give high values.
Experiment [17] in a line: calcium flux enhancement in mu-opioid HEK293 cells, confirmation, counter-screen for TRPC4 allosteric potentiator project, cell-based, HEK293 mu-opioid receptor line (AID 449724;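 active = calcium signal rise more than 3 SD above the low-dose agonist control mean, in both duplicate plates and the primary screen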;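 also: HEK293 cells carrying mu-opioid receptor only with no TRPC4 channel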). As to conditions: Fluo-4 calcium flux, at 10 µM, compound added before EC20 DAMGO stimulus; hits give high values.

Chain of Short transient receptor potential channel 4 (Mus musculus) (Q9QUQ5 whole entry, looked up): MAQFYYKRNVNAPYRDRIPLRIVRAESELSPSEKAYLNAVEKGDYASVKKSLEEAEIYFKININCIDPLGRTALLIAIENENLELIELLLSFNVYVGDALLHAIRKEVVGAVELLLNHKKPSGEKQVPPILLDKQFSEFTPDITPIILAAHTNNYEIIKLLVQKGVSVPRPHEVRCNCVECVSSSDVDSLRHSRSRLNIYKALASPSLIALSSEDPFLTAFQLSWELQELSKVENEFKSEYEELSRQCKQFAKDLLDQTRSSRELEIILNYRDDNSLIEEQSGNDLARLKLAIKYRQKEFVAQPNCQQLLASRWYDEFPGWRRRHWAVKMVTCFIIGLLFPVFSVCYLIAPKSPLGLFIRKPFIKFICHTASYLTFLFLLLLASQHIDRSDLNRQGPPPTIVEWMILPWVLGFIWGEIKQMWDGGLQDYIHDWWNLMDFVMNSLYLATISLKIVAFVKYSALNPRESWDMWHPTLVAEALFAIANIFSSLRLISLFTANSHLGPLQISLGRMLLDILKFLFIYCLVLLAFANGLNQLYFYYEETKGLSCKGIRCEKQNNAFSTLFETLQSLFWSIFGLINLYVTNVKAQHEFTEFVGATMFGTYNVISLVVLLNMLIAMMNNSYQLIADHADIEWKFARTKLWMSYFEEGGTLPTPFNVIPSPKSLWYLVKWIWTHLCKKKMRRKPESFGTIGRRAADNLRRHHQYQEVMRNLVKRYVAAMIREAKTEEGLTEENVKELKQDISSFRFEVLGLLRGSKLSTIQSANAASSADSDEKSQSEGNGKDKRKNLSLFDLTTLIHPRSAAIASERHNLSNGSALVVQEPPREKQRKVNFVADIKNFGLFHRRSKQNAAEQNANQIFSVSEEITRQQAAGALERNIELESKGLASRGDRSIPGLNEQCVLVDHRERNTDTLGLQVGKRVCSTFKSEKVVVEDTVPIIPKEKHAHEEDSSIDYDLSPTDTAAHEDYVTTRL
Chain of Short transient receptor potential channel 6 (Mus musculus) (Q61143 whole entry, looked up): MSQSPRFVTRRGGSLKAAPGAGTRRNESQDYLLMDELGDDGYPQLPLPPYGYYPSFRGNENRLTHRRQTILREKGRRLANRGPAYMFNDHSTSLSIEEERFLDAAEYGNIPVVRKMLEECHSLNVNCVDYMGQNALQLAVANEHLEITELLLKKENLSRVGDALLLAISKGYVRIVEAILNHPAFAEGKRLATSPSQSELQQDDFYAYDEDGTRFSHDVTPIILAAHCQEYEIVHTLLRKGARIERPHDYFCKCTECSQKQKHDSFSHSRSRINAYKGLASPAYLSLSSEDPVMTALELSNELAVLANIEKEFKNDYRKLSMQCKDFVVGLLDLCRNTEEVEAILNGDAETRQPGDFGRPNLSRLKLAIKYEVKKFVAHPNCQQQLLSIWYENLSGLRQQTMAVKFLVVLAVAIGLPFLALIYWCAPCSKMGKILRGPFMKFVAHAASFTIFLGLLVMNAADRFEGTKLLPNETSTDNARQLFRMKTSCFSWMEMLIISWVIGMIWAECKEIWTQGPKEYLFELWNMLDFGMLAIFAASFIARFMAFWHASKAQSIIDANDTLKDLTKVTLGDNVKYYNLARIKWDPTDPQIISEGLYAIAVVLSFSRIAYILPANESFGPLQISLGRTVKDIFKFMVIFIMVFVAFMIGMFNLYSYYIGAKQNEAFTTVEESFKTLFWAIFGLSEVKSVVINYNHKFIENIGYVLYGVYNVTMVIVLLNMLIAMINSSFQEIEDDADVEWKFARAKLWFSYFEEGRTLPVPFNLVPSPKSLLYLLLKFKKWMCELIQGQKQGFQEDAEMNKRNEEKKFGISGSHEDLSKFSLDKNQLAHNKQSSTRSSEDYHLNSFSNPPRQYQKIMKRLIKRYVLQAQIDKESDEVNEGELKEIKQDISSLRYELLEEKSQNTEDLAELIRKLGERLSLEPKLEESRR

With `Clc1cc(/C=N\NC2=NCCN2)cc(Cl)n1`, the outcome in experiment [1], in [2], in experiment [3], in [4], in experiment [5] and in experiment [6] was inactive. In addition, the outcome in experiment [7], in experiment [8], in experiment [9], in experiment [10], in experiment [11] and in [12] was inactive. The outcome in experiment [13], in experiment [14], in experiment [15], in [16] and in experiment [17] was inactive.
For `CCN(CC)CCOCCOc1ccc(Cl)c2ccccc12`, the result in experiment [1], in experiment [2], in experiment [3], in experiment [4], in experiment [5] and in experiment [6] was inactive. The outcome in [7], in experiment [8], in [9], in [10], in experiment [11] and in [12] was inactive. Further, the outcome in experiment [13], in experiment [14], in experiment [16] and in experiment [17] was inactive. The potentiation in [15] was 11% (active).
For the compound `NC(=O)c1ccc(Oc2ccc3c(c2)CCC3)c([N+](=O)[O-])c1`, the result in experiment [1], in experiment [2], in experiment [3], in experiment [5], in experiment [6] and in [7] was inactive. In addition, the result in experiment [8], in experiment [9], in experiment [10], in [11], in [12] and in experiment [13] was inactive. Moreover, the outcome in experiment [14], in [16] and in [17] was inactive. In addition, the potentiation is 42% (active) in experiment [4] and 84.5% (active) in experiment [15].
In the case of `Cc1ccc(-c2cn(-c3ccccc3)c(SCC(N)=O)n2)cc1C`, the outcome in experiment [1], in [2], in [4], in experiment [5], in [6] and in experiment [7] was inactive. For the same compound, the outcome in experiment [8], in experiment [9], in experiment [10], in experiment [11], in [12] and in [13] was inactive. Also, the result in experiment [14] and in experiment [16] was inactive. The values for the potentiation in experiment [3] and in experiment [15] were 29% (active) and 25.4% (active), respectively. Besides, in experiment [17], the activation was 741% (active).
Consider `C/C(=N\NC(=O)COc1ccc(C)cc1C(C)C)c1ccc(-n2ccnc2)cc1`, for which the outcome in experiment [1], in experiment [2], in experiment [3], in experiment [4], in [5] and in [6] was inactive. In addition, the outcome in experiment [7], in [8], in [9], in experiment [10], in experiment [11] and in experiment [12] was inactive. Also, the result in experiment [13], in experiment [14], in experiment [16] and in [17] was inactive. For the same compound, in experiment [15], the potentiation was 10.4% (active).
For the compound `Cc1nn(-c2ccccc2)c2nc(-c3ccccc3)cc(C(=O)N3CCOCC3)c12`, the outcome in experiment [1], in experiment [2], in [3], in [5], in experiment [6] and in experiment [7] was inactive. Also, the result in experiment [8], in [9], in experiment [10], in experiment [11], in experiment [12] and in [13] was inactive. For the same compound, the outcome in [14], in experiment [16] and in [17] was inactive. Further, the potentiation in [4] is 15% (active); in [15], 34.4% (active).
Turning to `C=CCn1c(SCCN2CCCC2)nc2c([nH]c3ccccc32)c1=O`, the result in experiment [1], in experiment [2], in experiment [4], in experiment [5], in experiment [6] and in experiment [7] was inactive. Further, the result in [8], in experiment [9], in experiment [10], in experiment [11], in [12] and in experiment [13] was inactive. For the same compound, the outcome in [14], in experiment [15], in [16] and in experiment [17] was inactive. For the same compound, in experiment [3], the potentiation was 21% (active).
`Cc1cc(OCCN2CCCCC2)nc2ccccc12`: the result in experiment [1], in experiment [2], in experiment [3], in [4], in experiment [5] and in experiment [6] was inactive. Also, the result in [7], in experiment [8], in experiment [9], in experiment [10], in experiment [11] and in [12] was inactive. The outcome in experiment [13], in experiment [14], in experiment [16] and in experiment [17] was inactive. Further, the potentiation in [15] was 13.7% (active).
Turning to `CC(C)c1nc2ccc(Br)cn2c1NC1CCCC1`, the result in experiment [1], in experiment [2], in [3], in experiment [4], in [5] and in [6] was inactive. Also, the result in [7], in experiment [8], in experiment [9], in experiment [10], in [11] and in experiment [12] was inactive. Moreover, the outcome in experiment [13], in [14], in experiment [15], in experiment [16] and in experiment [17] was inactive.
